Bioassay records as filed in PubChem.
Rows were chosen to be rich in hits. Some 10% of all compounds tested hit in one or more screens of this group.
NIH3T3 tox = kills NIH 3T3 cells; NIH 3T3 viability, CellTiter-Glo ATP luminescence, 48-72 h; Potency, µM (series often up to 96.7 µM), inactives show at the highest dose activity change, negative = cytotoxicity, hits mostly inhibitors; 4.3% of 94,000 active; AID 1345082; note: nearly all actives have a fitted effect of over 55% in size
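Cells were seeded at 400 per well, treated with pin-transferred compound, and kept 48 or 72 hr at 37 °C before CellTiter-Glo addition and luminescence imaging of cellular ATP.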
HEK cytotox = HEK 293 cell cytotoxicity; HEK 293 viability, ATP luminescence (CellTiter-Glo), 48-72 h; Potency, µM (top dose mostly 115 µM), for the others: top-dose activity change, negative = cytotoxicity, actives largely listed as inhibitors; 6.6% of 94,000 active; note: nearly all actives have a fitted effect of over 60% in size
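HEK 293 cells seeded at 250 cells/well were exposed to compound for 48 or 72 hr at 37 degree Celsius. Viability taken as ATP content by CellTiter-Glo luminescence.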
GPT2 inhibitor = inhibitors of human GPT2 alanine aminotransferase. Q8TD30. Potency, µM (top dose mostly 57.7 µM), inactives show at the top dose activity change, negative = inhibition, actives largely listed as inhibitors. Recombinant GPT2, coupled pyruvate oxidase/HRP Amplex Red fluorescence. 0.25% of 100,000 active; note: nearly all actives have a fitted effect of over 60% in size
Target sequence (Q8TD30 whole entry, looked up): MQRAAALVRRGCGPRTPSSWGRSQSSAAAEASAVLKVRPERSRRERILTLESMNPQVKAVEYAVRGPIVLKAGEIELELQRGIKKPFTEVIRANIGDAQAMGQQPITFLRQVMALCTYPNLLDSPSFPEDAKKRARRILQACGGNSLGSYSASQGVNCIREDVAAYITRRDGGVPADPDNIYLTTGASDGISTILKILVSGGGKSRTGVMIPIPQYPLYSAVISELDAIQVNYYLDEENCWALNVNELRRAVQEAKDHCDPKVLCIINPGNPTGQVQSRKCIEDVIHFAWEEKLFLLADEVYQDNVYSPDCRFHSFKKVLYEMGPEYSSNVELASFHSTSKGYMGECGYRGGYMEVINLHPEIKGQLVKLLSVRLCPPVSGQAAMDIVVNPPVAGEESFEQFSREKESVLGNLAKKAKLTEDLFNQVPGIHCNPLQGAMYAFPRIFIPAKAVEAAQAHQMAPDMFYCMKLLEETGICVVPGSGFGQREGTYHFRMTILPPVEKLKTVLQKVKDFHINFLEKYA
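Inhibition is scored from Amplex Red fluorescence generated when pyruvate oxidase and HRP act on pyruvate released by GPT2. Reactions contain 10ng/uL enzyme, 250uM a-KG and 2mM L-alanine and run 30 min at room temperature.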
hNpr1 antagonist = antagonists of human natriuretic peptide receptor Npr1 | P16066 | HEK293 hNpr1 GloSensor cGMP, ANP-stimulated luminescence | Potency, µM (highest dose often 46.3 µM), for inactives: at the highest dose activity change, negative = inhibition, actives largely listed as inhibitors | 1.6% of 76,000 active | AID 1347048; calls by dose curve; note: nearly all actives have a fitted effect of over 60% in size
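HEK293 cells stably expressing human Npr1 and cGMP GloSensor pGS-40F, loaded 2 h with 2% GloSensor reagent, given compound 30 min at room temperature. Luminescence read before and 20 min after 0.1 nM hNppA.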
FLuc inh = inhibitors of firefly (Photinus pyralis) luciferase. 2.5% of 76,000 active. P08659. Potency, µM (series often up to 115 µM), most hits filed as inhibitors. purified P. pyralis luciferase, luminescence, biochemical. AID 1347043; note: nearly all actives have a fitted effect of over 65% in size
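FLuc 10nM, D-luciferin 10uM, ATP 10uM, Mg acetate 10mM, Tris acetate pH 7.5, Tween/BSA; cpd qHTS; enzyme added last; CCD luminescence.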
Active calls of the source: *; i = inactive; ? = inconclusive; / = not tested or not shown; ! = a repeat was not active; [ ] = remark or other dose. Unless noted, calls come from the whole dose curve; as a rule, active = well fitted curve in the direction sought with a large enough effect; inconclusive = small, poorly fitted or top-dose-only effect, or another doubt; inactive = no such curve, though single readings can be large; an effect the other way counts as inactive or inconclusive. % is set by controls: 0 for no effect and ±100 for the full control effect; potency is the fitted concentration of half-maximal effect.

SMILES	NIH3T3 tox	HEK cytotox	GPT2 inhibitor	hNpr1 antagonist	FLuc inh
CN(C)CCNC(=O)c1ccc2c(c1)C1(CCCN(CC3CC3)C1)CN2C (configuration not stated)	89µM*	?	-7%[88.5 µM]	-1%[70.6 µM]	i
COc1ccc(C)cc1NC(=O)Cn1c(N2CCc3ccccc3C2)nc(C)cc1=O	-4%	-1%	i	1%	i
OCC1(Cc2ccc(F)cc2)CCCN(c2nc3ccccc3s2)C1 (configuration not stated)	?	40µM*	-7%	?	i
Cc1nn2c(c1-c1cccnc1N1CCOCC1)N(CCC(C)C)CCC2	?	40µM*	-20%[88.5 µM]	-25%[70.6 µM]	i
COCCNC(=O)[C@@H]1CCC[C@@H](NC(=O)C2CC2)CN(C)C(=O)C1	-22%[138 µM]	-21%[172 µM]	-4%[88.5 µM]	-7%[70.6 µM]	i
CCN(CCNC(=O)CN1CC2CC(C1)[C@H]1CCCC(=O)N1C2)Cc1ccccc1 (some centres not stated)	-23%	-7%	i	-8%	i
O=C(CN1C(=O)C(c2ccccc2)=NC12CCCCCC2)Nc1cccc(Cl)c1	?	?	-11%	0%	i
Cc1ccccc1CC(=O)N1CCCC(c2noc(COc3ccccc3)n2)C1 (configuration not stated)	?	45µM*	-7%	-15%	i
CCOc1cc(C)c(CN2CCCC(O)(CN(C)C)C2)cc1C(C)C (configuration not stated)	40µM*	35µM*	i	1%	i
COc1ccc(-c2cc(C(=O)NCC(C)C)c3c(C4CCCN4)noc3n2)cc1 (configuration not stated)	?	?	3%	/	/
O=S1(=O)NC2(CCCN(Cc3ccc(Cl)cc3)C2)COc2ccccc21 (configuration not stated)	45µM*	?	3%	/	/
COCCN1CCCC(c2[nH]ccc2C(=O)NCCn2cccn2)C1 (configuration not stated)	5%	i	5%	0%	i
O=C(C[C@H]1NC(=O)c2ccccc2NC1=O)Nc1ccncc1	i	-4%	i	4%	i
Cc1nn(-c2ccc(F)cc2)c(C)c1[C@@H]1C=C[C@@H](NS(=O)(=O)c2cccs2)C1	?	?	?	-13%[70.6 µM]	i
CC(C)CCNC(=O)c1cnc2c(c1)N(C(=O)Cc1ccc(C(C)C)cc1)CCC2	100µM*	100µM*	i	-23%[70.6 µM]	i
CNC(=O)N1CCC(C2CCN(C(=O)COc3cccc(C)c3)C2)CC1 (configuration not stated)	-7%	i	i	6%	i
CC(C)C[C@@H]1N[C@H](C(=O)NC2CCC2)Cc2cn(Cc3ccccn3)c3cccc1c23	35µM*	28µM*	-6%[88.5 µM]	-24%[70.6 µM]	i
O=[S+]1([O-])NC2(CCN(Cc3ccccc3)CC2)CNc2ccccc21	-29%	-29%	-6%	0%	i
Cc1cccc(C2c3cc(OCc4nc(C(=O)NCC5CC5)co4)ccc3CCN2C(=O)C2CC2)c1 (configuration not stated)	?	?	-25%	?	i
Cc1noc(C)c1-c1cc2cc(C(C)C)oc2c(N2CCN(C)CC2)n1	?	?	2%[88.5 µM]	-1%[70.6 µM]	i
O[C@@H]1C[C@@H](c2nc(-c3ccc4c(c3)OCO4)no2)N(Cc2ccc(C(F)(F)F)cc2)C1	?	?	-5%[88.5 µM]	-11%[70.6 µM]	i
COc1cccc(-c2cc(C3CCN(C(=O)Nc4cccc(SC)c4)CC3)[nH]n2)c1	45µM*	?	-9%	1%	i
CN1CCC(C(=O)N2Cc3ccccc3CC3(CCCCN3CC3CCNCC3)C2)CC1 (configuration not stated)	-11%	-11%	i	/	/
CO[C@H]1C(=O)N(C(C)C)[C@H]1C1CCNCC1	i	2%	1%	-4%	i
CCOc1ccc(CC(=O)N2CCCN(C)c3ccccc32)cc1	?	89µM*	-4%	-8%	i
SMILES	NIH3T3 tox	HEK cytotox	GPT2 inhibitor	hNpr1 antagonist	FLuc inh
Cc1nn(-c2ccccc2)c2c1C(C(C)C)N(C1CCCN(C(=O)c3ccc(Cl)nc3)C1)C2=O (configuration not stated)	?	40µM*	/	/	/
COc1ccccc1CN1CC(c2noc(-c3ccc(C)cc3C)n2)CC1=O (configuration not stated)	?	40µM*	i	-16%	i
Cn1ncc2c(C(=O)NCc3cccc(F)c3)cc(-c3ccc(Cl)cc3)nc21	?	45µM*	i	/	/
COc1ccccc1-c1[nH]nc2ncc(-c3ccccc3C)nc12	50µM*	50µM*	-5%[88.5 µM]	-17%[70.6 µM]	i
COc1ccc(-c2cc(C[C@H]3CNCC[C@H]3CC(=O)Nc3nccs3)no2)cc1	79µM*	100µM*	-3%[88.5 µM]	-1%[70.6 µM]	i
CCN(CC)C(=S)SSC(=S)N(CC)CC	/	/	11µM*!	/	/
O=C(O)c1c(O)c(-c2ccccc2)nc2ccccc12	/	/	i	/	/
CC1=C[C@@H](CNC(=O)c2ccccc2)[C@H](C(C)C)C[C@H]1Cc1nc2ccc(C)cc2[nH]1	?	50µM*	-10%[88.5 µM]	-27%[70.6 µM]	i
CC1=C[C@@H](CC#N)[C@H](C(C)C)C[C@H]1CC(=O)NC1CCCCC1	?	89µM*	3%[88.5 µM]	1%[70.6 µM]	i
Cc1cc(C(=O)N2CC(F)(F)C[C@H]2c2nc(C3CC3)no2)c(C)o1	-14%	?	i	6%	?
O=C(c1nc2ncccn2n1)N1CCCn2cc(-c3ccccc3)nc21	-6%	?	i	4%	i
CCN1c2cc(C(=O)Nc3cccc(OC(F)(F)F)c3)ccc2C(=O)N2CCCCCC21 (configuration not stated)	28µM*	?	i	-6%	i
Cc1cc(C)cc(C(=O)Nc2cccc(-c3nnc4n3CCCC4)c2)c1	?	?	2%	-2%	i
COc1ccc(C(=O)N2CCCN(C)c3ccccc32)c(OC)c1	?	?	?	-22%	i
Cc1ccccc1C(=O)N1CCCC(N2C(=O)c3c(c(C)nn3-c3ccccc3)C2C(C)C)C1 (configuration not stated)	40µM*	22µM*	/	/	/
O=C(C1CCCC1)N1CC2(CCN(Cc3ccc(Cl)cc3)CC2)Cc2ccccc21	?	?	1%	/	/
Cc1ccccc1C(C(=O)NCc1nc(-c2ncccn2)no1)N(C)C (configuration not stated)	-10%	4%	2%	3%	i
